Data: PubChem BioAssay (NCI)
This is part of a sample that, as a whole, favours compounds with a hit. Of some 79,000 tested, about 15% had one in any assay. The source made the active and inactive calls. Cut-off read from the data, not from the text of the source: active = growth inhibition above about 70%; inactive = the rest.

What was measured:
[1] = NCI Yeast Anticancer Drug Screen. Data for the rad50 strain (AID 155);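 note: 0% = growth of vehicle-only cultures of the same strain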; details: S. cerevisiae rad50 strain growth inhibition; at 50.0 µM; hits give high values
In short: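 Compounds were tested on a yeast strain with an engineered DNA damage repair alteration; the reported value is growth inhibition normalised to vehicle treatment.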

[2] = NCI Yeast Anticancer Drug Screen. Data for the mec2-1 strain (AID 157); details: S. cerevisiae mec2-1 strain, at 50.0 µM, hits give high values
In short: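 Vehicle-treated cultures served as reference for growth inhibition of compound-exposed mec2-1 yeast.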

[3] = NCI Yeast Anticancer Drug Screen. Data for the sgs1 mgt1 strain (AID 161);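 note: 0% = growth of cultures given vehicle only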; details: S. cerevisiae sgs1 mgt1 strain, at 50.0 µM, hits give high values
In short: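 Mutant yeast exposed to compound; growth scored against vehicle-only wells.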

[4] = NCI Yeast Anticancer Drug Screen. Data for the cln2 rad14 strain (AID 165);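 note: 0% = growth equal to vehicle treated cultures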; details: S. cerevisiae cln2 rad14 strain, at 50.0 µM, hits give high values
In short: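 Each compound was tested on cln2 rad14 yeast. Inhibition of growth was calculated against vehicle-exposed controls.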

[5] = NCI Yeast Anticancer Drug Screen. Data for the bub3 strain (AID 167); details: S. cerevisiae bub3 mutant strain, at 50.0 µM, hits give high values
In short: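 Growth of a checkpoint-deficient yeast mutant is measured after compound exposure. Values represent inhibition relative to vehicle.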

[6] = NCI Yeast Anticancer Drug Screen. Data for the mlh1 rad18 strain (AID 175); details: S. cerevisiae mlh1 rad18 strain growth inhibition; at 50.0 µM; hits give high values
In short: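 Vehicle-treated cultures served as the reference for growth inhibition in a yeast strain carrying DNA damage repair alterations exposed to each compound.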

Measured: growth inhibition

Cc1ccc(C(c2ccc(C)c(C)c2)C(O)C(O)C(O)C(O)CO)cc1C (stereo unspecified)
inactive: [1] -4.8% | [2] -2.6% | [3] -2.9% | [4] 1.6% | [5] -6.05% | [6] -18.4%

CC(CO)CCC(=O)C(C)C1CC2(C)CCC3C(CCC4CC(O)CCC43C)C2C12SCCS2 (stereo unspecified)
inactive: [1] 0.6% | [2] 19.5% | [3] -7.8% | [4] 17.1% | [5] 36.6% | [6] -0.25%

Cc1ccc(S(=O)(=O)OCC23CCC(CC2)CC3)cc1
inactive: [1] -30% | [2] -9.85% | [3] -26.2% | [4] -3.5% | [5] 39.6% | [6] -1.2%

N#CC(C#N)=CNc1cccc(Cl)c1
inactive: [1] 34% | [2] 9.8% | [3] 29.2% | [4] 9.45% | [5] -1.05% | [6] 18.5%

Cc1ccc(NC(=O)OCCOc2ccccc2)cc1NC(=O)OCCOc1ccccc1
inactive: [1] 10.3% | [2] 17.1% | [3] 28% | [4] 6.3% | [5] 3.1% | [6] 33.9%

O=S(=O)(O)c1cc(O)c(N=NC2S(=O)(=O)OCCOS2(=O)=O)c2ccccc12
inactive: [1] 7.45% | [2] 2.7% | [3] 31.2% | [4] -9.2% | [5] 16.8% | [6] -4.05%

CCc1ccc(/C(C#N)=C/c2ccccc2Cl)cc1
inactive: [1] 21.9% | [2] 40.5% | [3] 26.4% | [4] 10.2% | [5] 35.2% | [6] 27.1%

Nc1cccc2c1-c1ccc([N+](=O)[O-])cc1C2=O
inactive: [1] 7.6% | [2] 18.4% | [3] -6.25% | [4] 5.5% | [5] 5.55% | [6] 4.25%

CC(C)(C)N=Cc1ccccc1[O-].CC(C)(C)N=Cc1ccccc1[O-].[Co+2]
inactive: [1] 4% | [2] 7.9% | [3] -14.5% | [4] 0.25% | [5] 3.6% | [6] -5.85%

COC(=O)NCc1nc2cc3c[nH][nH]c3cc2n1
inactive: [1] -8.15% | [2] 0.05% | [3] 14.9% | [4] -16% | [5] 11.6% | [6] 11.2%

Cc1cc(C(F)(F)F)cc(-n2nc(NS(=O)(=O)c3cc(C)c(Cl)cc3S)nc2N)n1
inactive: [1] 13.1% | [2] 10.1% | [3] 15.4% | [4] -2.9% | [5] 4.5% | [6] 33.5%

O=C(O)CCCCC1CCCC1
inactive: [1] 43.4% | [2] 8.3% | [3] 12.2% | [4] 5.25% | [5] 18.5% | [6] 56.4%

COC(=O)n1oc2c(Br)cc(Br)cc2c1=O
inactive: [1] -4.15% | [2] -10.4% | [3] 1.45% | [4] -6.85% | [5] -0.2% | [6] 0.8%

CC(=O)NC1CC(C)(C)NC(C)(C)C1
inactive: [1] -18.6% | [2] -30.2% | [3] 3.45% | [4] 10.5% | [5] 0.5% | [6] -9.25%

CC(CN(C)C)C(/C=C/c1ccccc1)=N\Nc1ccccc1 (stereo unspecified)
inactive: [1] -5.7% | [2] 23.4% | [3] 7.85% | [4] -6.3% | [5] -2.1% | [6] 3.25%

CS(=O)(=O)OC1C(OC(=O)c2ccccc2)OC(COC(=O)c2ccccc2)C1OC(=O)c1ccccc1 (stereo unspecified)
inactive: [1] 14.8% | [2] -13.6% | [3] 4.9% | [4] -28.7% | [5] 9.7% | [6] -13.8%

C=C1C(=O)OC2CC(C)C(C(CC(C)=O)OC(C)=O)=CCC12 (stereo unspecified)
inactive: [1] 0.6% | [2] 5.1% | [3] 3.6% | [4] 6.8% | [5] 6.1% | [6] -53.7%

O=S(=O)(O)Cc1ccc(CS(=O)(=O)O)cc1
inactive: [1] 14.7% | [2] -2.1% | [3] -1.3% | [4] -56.4% | [5] -3.8% | [6] -17%

Nc1ccc(I)cc1
inactive: [1] -10.8% | [2] -4.05% | [3] -34.6% | [4] -20.8% | [5] -23.2% | [6] -22.1%

COc1c(C)c(C)c(OC)c(CC(=O)O)c1C
inactive: [1] -3.05% | [2] -0.6% | [3] -3.7% | [4] -34.9% | [5] -17.7% | [6] 4.9%

CC(C)(C)N(Cc1ccccc1)C(=O)Nc1ccccc1
inactive: [1] 6.45% | [2] 3.95% | [3] 21.5% | [4] 1.35% | [5] 32.3% | [6] 7.4%

CC(=O)OC12C3C4C1C1C2C3C41OC(C)=O (stereo unspecified)
inactive: [1] -4.95% | [2] 11.8% | [3] -24.1% | [4] 0.9% | [5] -16.4% | [6] -7.5%

C=CCCCCCCCCCCCCCC
inactive: [1] -0.85% | [2] -2.3% | [3] -4% | [4] 10% | [5] -7.5% | [6] 26.9%

CC/C(=N/NC(=O)NN)c1ccc(Cl)cc1
inactive: [1] -2.2% | [2] 14.3% | [3] -1.2% | [4] -1.8% | [5] 22.6% | [6] 17.6%

O=[N+]([O-])c1ccc(F)c(Cl)c1F
inactive: [1] 15.8% | [2] -6.65% | [3] -2.15% | [4] -20.9% | [5] -12.7% | [6] -3.45%

O=S(=O)(SC(S(=O)(=O)c1ccccc1)S(=O)(=O)c1ccccc1)c1ccccc1
inactive: [1] 13.2% | [2] 9.35% | [3] 39.4% | [4] 1% | [6] 39.2%
active: [5] 72.6%

Cn1cnc2c(Oc3ccc(Cl)cc3)ncnc21
inactive: [1] -7.35% | [2] -14.5% | [3] 5.25% | [4] 8.85% | [5] -22.7% | [6] 5.5%

COCCN1CCC(CO)C1 (stereo unspecified)
inactive: [1] 4.85% | [2] 11.5% | [3] 20.1% | [4] 2.05% | [5] 11.9% | [6] 10.5%

Cc1cc(Cl)nc2ccc(Cc3ccc(Cl)cc3)cc12
inactive: [1] 16.7% | [2] -2.65% | [3] -5.2% | [4] 11.9% | [5] 11.1% | [6] -10.1%

Fc1ccc(-c2cc(-c3cc(-c4ccc(F)cc4)n[nH]3)[nH]n2)cc1
inactive: [1] 20.6% | [2] 9.2% | [3] 25.9% | [4] 6.6% | [5] 9.4% | [6] 32.1%

CN(C)Cc1cc(C(=O)/C=C/c2ccc(Cl)cc2)cc(CN(C)C)c1O
inactive: [1] -27.6% | [2] -22.1% | [3] -20.9% | [4] -44.2% | [5] 1.2% | [6] -18.1%

COc1ccc(NC(=S)NNC(=O)c2nsc3ccccc23)cc1
inactive: [1] 32.5% | [2] 9.85% | [3] 20.8% | [4] 7.35% | [5] -0.8% | [6] -0.15%

NC(CCC(=O)NC(CSSCCCCS(=O)O)C(=O)NCC(=O)O)C(=O)O (stereo unspecified)
inactive: [1] -1.65% | [2] -8.2% | [3] 11.3% | [4] -10.2% | [5] 14.2% | [6] 1.4%

CCOC(=O)C1=C(Nc2cccc3ccccc23)OC/C1=N\NC(=O)c1ccccc1O
inactive: [1] 24.2% | [2] 28.6% | [3] 20.3% | [4] 14.8% | [5] 27.8% | [6] 12.8%

C/C(=N/NC(N)=O)c1ccccc1Cl
inactive: [1] -3.75% | [2] 3.5% | [3] -14.9% | [4] -20.4% | [5] -6.7% | [6] 12.8%

CC(=O)Oc1ccc(NCNc2ccc(OC(C)=O)cc2)cc1
inactive: [1] -11.8% | [2] 0.95% | [3] -3.2% | [4] -26.6% | [5] -2.25% | [6] -3.35%

CN(c1ccccc1)C1C(=O)N(c2ccccc2)C1/C=C/c1ccccc1 (stereo unspecified)
inactive: [1] -8.7% | [2] 0.8% | [3] 13.3% | [4] 29.4% | [5] 11.9% | [6] 39.1%

CCCCC1NC(=O)OC1=O (stereo unspecified)
inactive: [1] -23.6% | [2] -31.4% | [3] -11.2% | [4] 1.9% | [5] -20.2% | [6] -33.4%

CCCCCCCCC(Cl)C(Cl)CCCCCCCC(=O)OC (stereo unspecified)
inactive: [1] -30.2% | [2] -33% | [3] -20.3% | [4] -13.8% | [5] -5.15% | [6] -22.1%

Cc1ccc(P(=O)(O)O)c([N+](=O)[O-])c1
inactive: [1] 5.4% | [2] 1.7% | [3] -3.65% | [4] -7.2% | [5] -4.35% | [6] 12.9%

CCCCCC(=O)c1ccc2[nH]c3c(C)cc([N+](=O)[O-])c(C)c3c2c1
inactive: [1] 3.65% | [2] -35.6% | [3] -34.6% | [4] -2.8% | [5] -17.2% | [6] -10.3%
